Assay results taken from PubChem BioAssay AID952 (NMMLSC, 2007).
The whole screen tested about 190,000 compounds, of which about 45 (0.02%) were called active. Cut-off read from the data, not from the text of the source: active = inhibition above about 40%. These entries were drawn from the full list.

Molecular target: Bcl-2-like protein 2 (Homo sapiens) (UniProt Q92843)
Assay: inhibitors of Bim binding to Bcl-W, primary screen, biochemical, multiplexed, bead-based flow cytometry (AID 952);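 note: 0% = bound tracer without compound and 100% = peptide blocker; higher means less fluorescent Bim peptide bound to Bcl-W beads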
Details: Bim peptide-Bcl-W binding, at 10 µM, active compounds read high

Sequence of Bcl-2-like protein 2 (Homo sapiens) (Q92843 whole entry, looked up): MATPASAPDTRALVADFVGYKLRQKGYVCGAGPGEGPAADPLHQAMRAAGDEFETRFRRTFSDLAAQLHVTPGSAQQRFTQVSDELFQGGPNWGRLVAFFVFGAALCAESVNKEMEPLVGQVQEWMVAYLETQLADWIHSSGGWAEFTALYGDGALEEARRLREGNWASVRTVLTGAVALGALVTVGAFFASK

inhibition, inactive:
CCc1ccc(-n2c(SCc3cc(=O)n4cc(Br)ccc4n3)nc3[nH]ncc3c2=O)cc1 -4%, COCCNC(=O)C(c1ccc(O)cc1)N(C(=O)CCC(=O)Nc1nccs1)c1ccc(C)cc1 (stereo not drawn) -3%, O=C(CN1CCN(S(=O)(=O)c2ccc(Br)cc2)CC1)Nc1ccccc1C(=O)c1ccccc1 -9%, O=C(NCC1COc2ccccc2O1)C1(c2ccccc2)CCCC1 (stereo not drawn) -1%, OCCCC1CCCCN1Cc1nc(Cc2ccccc2Cl)no1 (stereo not drawn) 4%, CCOC(=O)/C(=N\Nc1cc(Cl)ccc1Cl)N1CCN(C)CC1 -5%, COC(=O)c1c(NC(=O)CN(c2ccc(C)c(C)c2)S(C)(=O)=O)sc2c1CCCC2 -6%, Cc1ccc(S(=O)(=O)N2CCCC2C(=O)OCc2nc3sc(C)c(C)c3c(=O)[nH]2)cc1 (stereo not drawn) -3%, CN(C)c1nc(N)nc(Cn2nnc(-c3ccc(C(F)(F)F)cc3)n2)n1 -5%, CC(=O)N/N=C/c1cc2c(cc1[N+](=O)[O-])OCO2 -2%, O=C(CN1CCN(C(=S)NC2CCCC2)CC1)Nc1ccc(Oc2ccccc2)cc1 -12%, Cc1ccc2nsnc2c1NC(=O)c1ccccc1[N+](=O)[O-] 0%, CC(C)N1CCC(N2CCN(Cc3cccnc3)CC2CCO)CC1 (stereo not drawn) -4%, CCN(CCCNC(=O)CCn1c(=O)[nH]c2ccsc2c1=O)c1ccccc1 1%, O=C(COC(=O)c1ccccc1C(=O)N1CCN(c2ccccc2)CC1)NCc1ccccc1 -3%, O=C(CCCO)N/N=C/c1cc(Br)ccc1O -3%, CC(C)(C)CN1CCNC(=O)C1CC(=O)NC1Cc2ccccc2C1 (stereo not drawn) 1%, COc1ccc(C(=O)N2CCC(C(=O)Nc3ccc(C)cc3)CC2)cc1 -1%, N#Cc1ccc(-c2nc3cc(C#N)c(C#N)cc3nc2-c2ccccc2)cc1C#N 0%, COc1ccc(NC(=S)SC)cc1OC -2%, O=C(N/N=C/c1ccc([N+](=O)[O-])o1)c1cccc(S(=O)(=O)N2CCOCC2)c1 0%, C=CCOC(=O)C1=C[C@@H](c2ccccc2)C[C@@H](OCc2ccc(CO)cc2)O1 0%, CCC(C)(C)NC(=O)CN(C(=O)CCC(=O)Nc1cc(C)ccn1)c1ccc2c(c1)OCCO2 1%, Cn1c(=NC(=O)c2ccc3c(c2)OCCO3)sc2cc(S(C)(=O)=O)ccc21 -1%, Cn1nc(-c2ccccc2)c(CO)c1Sc1ccccc1 -2%, Cc1cc(C)c(S(=O)(=O)N2CCOCC2)cc1C 0%, Cc1cccc(C(=O)N2CCc3c([nH]c4ccccc34)C2CC(C)C)n1 (stereo not drawn) 3%, CN(C)S(=O)(=O)c1ccc2oc(SCC(=O)Nc3ccccc3F)nc2c1 0%, O=C(NNC(=O)c1ccccc1[N+](=O)[O-])Nc1ccccc1C(F)(F)F 0%, Cc1cc(C(=O)NNC(=S)Nc2ccccc2C)cs1 0%, COC(=O)c1ccccc1NC(=O)C1CC(=O)N(c2ccc(OC)cc2)C1 (stereo not drawn) 0%, Cc1noc(C)c1S(=O)(=O)N(C)Cc1ccccc1 -1%, CNCC(O)CN1CCN(c2ccccc2OC)CC1 (stereo not drawn) -1%, Cc1ccc(CCCOC(=O)C[N+]2(C)CCCCC2)cc1 0%, CCOC(=O)NN1C(=O)c2ccccc2NC1c1cccc(O)c1 (stereo not drawn) 0%, CCOC(=O)c1c(/N=C/C2C(=O)CC(C)(C)CC2=O)sc(C)c1C 2%, COc1ccc(Cl)cc1C(=O)NNC(=S)NC1CCCC1 1%, Cc1cc(N2CCOCC2)nc(-c2ccc(Br)cc2)n1 -3%, OCC(O)CN(c1ccccc1)c1ccccc1 (stereo not drawn) -1%, O=C(CNC1CCCCC1)NCC1(c2ccccc2)CCCC1 0%, COCCn1c(Cc2cccn2C)nnc1SCC(=O)Nc1nccs1 2%, COc1cc(CNC2CCCC2)c(Br)cc1OCc1ccccc1 -3%, O=C(NCCN1CCOCC1)c1cc(Sc2cccc(Cl)c2)nc2ccccc12 -3%, CCN1CCN(CC(=O)c2cc(OC)c(OC)c(OC)c2)CC1 -1%, O=C(Cc1ccc(F)cc1)N1CCN=C1SCc1cccc([N+](=O)[O-])c1 -1%, CCN(CC)CCNS(=O)(=O)c1ccc(/C=C/C(=O)O)cc1 -2%, C=CCc1ccc(OCC(O)CN2CCN(Cc3ccccc3)CC2)c(OC)c1 (stereo not drawn) -2%, Cn1c(N)c(C(=O)COC(=O)c2cnc(Cl)c(Cl)c2)c(=O)n(C)c1=O 0%, Cc1ccc(NC(=O)CSc2nnc(CNC(=O)c3ccccc3F)o2)cc1 2%, O=[N+]([O-])c1ccc(N2CCNCC2)cc1NCc1cccnc1 0%, CCOC(=O)c1cc(-c2ccc(F)cc2)n(CC(=O)NCc2ccccn2)c1C 0%, CCOC(=O)N1CCN(CCC(=O)Nc2cc(OC)ccc2OC)CC1 1%, C=CCNC(=O)COC(=O)c1ccccc1C(=O)N(C)C1CCCCC1 0%, COc1ccccc1N1CCN(C(=O)C(=O)N/N=C/c2ccccc2F)CC1 -3%, COc1ccc(C(=O)CSc2nc(C)cc(C)n2)cc1[N+](=O)[O-] -1%, CC(C)Oc1ccc(Cc2n[nH]c(=S)n2Cc2ccccc2)cc1Cl -7%, CC1CCCN(CC(O)COCc2ccccc2)C1 (stereo not drawn) 1%, CCCC(NC(=O)c1ccco1)c1nc2ccccc2[nH]1 (stereo not drawn) -5%, C=CCn1c(SCc2cccc(F)c2)nc2cc(C(=O)N3CCC(C(N)=O)CC3)ccc2c1=O -2%, CN(CCOc1ccccc1)Cc1nc2cc(Cl)ccc2c(=O)[nH]1 0%, CC1CC(C)CN(S(=O)(=O)c2ccc(C(=O)NN3CCOCC3)cc2)C1 (stereo not drawn) 1%, COc1ccc2c(c1)C(SCC(=O)NCc1ccccc1)CC(C)(C)O2 (stereo not drawn) -4%, COC(=O)CCNC(=O)c1ccc2[nH]c(C)c(C)c2c1 1%, Cc1ccc(NC(=O)CSc2nnc(COc3ccccc3C)o2)cc1 -1%, COC(=O)CC(=O)N1CCN(c2ccc(Cl)c(Cl)c2)CC1 4%, CSCc1ccc(C(=O)Nc2cc(C)cc(C)c2)cc1 -5%, CCN1CCN(CC(=O)Nc2sc3c(c2C#N)CCC3)CC1 3%, CCOc1cnc(C(=O)NNC(=O)c2ccccc2Br)o1 0%, COc1ccc(-c2csc(NC(=O)COC(=O)c3ccc(Br)o3)n2)cc1 -1%, O=C(CCSc1ccccc1)N1CCN(c2ccccc2F)CC1 -2%, O=C(CCCc1ccccc1)NCc1ccccc1 -1%, COc1cc(/C=C/C2=CC(C)(C)NC(=S)N2)cc(OC)c1OC 0%, CCCCN(CC)C(=O)c1ccccc1Oc1ccccc1 -2%
